About 3,700 (7%) of roughly 53,000 sequences were called active. This is one part of a sample in which actives are shown more often than they occur.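 Rule for the calls: active = gene knockdowns whose robust z-score for IL-1 alpha signal is at least 2 or at most -2, so actives lie on both sides; inactive = the rest.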

This assay is described as follows: Components of the Cytosolic LPS Sensing Pathway: Gene Identification via Genome-wide siRNA Screen.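 Note: robust z of the log signal after scaling to non-targeting control siRNA wells of the plate.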 The note with it: RAW264.7 macrophages, IL-1a HTRF, actives lie on both sides, screened at 100 nM (by protocol), cells primed 5 h with Pam3CSK4 first. Summed up:
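Cells (RAW264.7, 1×10^4 per well) were transfected with siRNA at 100 nM and cultured 48h at 37 degrees C. Pam3CSK4 was added for 5 hours; LipidA transfection followed for 24 hour. IL-1a was then measured by HTRF.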
Take GCUCAGUUUAUACCAAAAUTT against Api5: the z-score was -2.31 (active).

Take GGCCUUGAGAGGCUAAUACTT against Spata20: the z-score was -1.27 (inactive).

For the sequence GGGCUUGAUUGUGAAAGAATT against Tlr12, the z-score is -1.82 (inactive).

In the case of GGACAUCAAGAAGGACAAATT against Ppp2r5d, the z-score was 0.874 (inactive).

As for CGUUGAACUAGCAGUGGACTT against Arel1, the z-score was 0.304 (inactive).

As to CUAUGACACUUGGUUCCAUTT against Nxpe5, the z-score is 1.69 (inactive).

Turning to GCUUACUAAUGCGGAUUACTT against 5330438D12Rik, the z-score was -2.41 (active).

In the case of GGUGGAAGAUGAGAAAGAGTT against Tmem139, the z-score is -1.21 (inactive).

Regarding CCCUUUCGAGGUGGUAAAATT against Slc25a21, the z-score is 0.11 (inactive).

CCACUAAGGUUUGAAGAAGTT against Nes: the z-score was 1.21 (inactive).

On to “GGACAAUUGAAAACUGCCUTT against Gpd1”, for which the z-score was 2.95 (active).

For CCCAUCCAUACAAAAAUGATT against Polm, the z-score was -1.73 (inactive).

As for ACCUCAAGACAGUGCAAAUTT against H2bc4, the z-score is -1.41 (inactive).

As for GGAGUUAUUAACUGAAGAGTT against Cyp2c55, the z-score was 0.0702 (inactive).

Take GGUUAUUUCGGGAGAUAAGTT against Nudcd1: the z-score is -0.351 (inactive).

Turning to GCCUAUCUUGUCACCACUGTT against Tagln2, the z-score is -0.276 (inactive).

As for CCCUGAAUAAGGCUGAUCUTT against Krt32, the z-score was -0.801 (inactive).

On to GGAAUAUGUGCAGAAGCUGTT against Fgd2, for which the z-score was -1.2 (inactive).

For the sequence GGUUCAGUUUUGGCUGGCUTT against Olfr558, the z-score was 2.04 (active).

For the sequence GGUAACAAACCGAAAGUAUTT against Polr3k, the z-score was -0.539 (inactive).

GGAAUACAAAGAUAGCUUCTT against Atrn: the z-score was 0.786 (inactive).

Regarding GGCACAAUUAGCUAAGAAUTT against Abi3bp, the z-score was -1.87 (inactive).

Regarding GGAAACUGAGCUUAAGAUUTT against Cald1, the z-score was 1.2 (inactive).

As to CCACAUACAUUUCACAGGGTT against Kdf1, the z-score is -0.806 (inactive).

Take GGAAUUUGUGAAAAGAAGUTT against Aldh1a2: the z-score is -0.923 (inactive).

For GGUAUGUAGGAAUUACAGUTT against AI606181, the z-score was 2.49 (active).

Take GGCCCUAGAUAUUGAUUUUTT against Rbp2: the z-score is -0.338 (inactive).

For the sequence GGACACAGACAUCCUCUUGTT against Sult5a1, the z-score was 1.04 (inactive).

CCAAGUAGAUAGGAAUUAUTT against Eps8: the z-score was 2 (inactive).

GCACUGCUAUUUACAAAAATT against Tex16: the z-score is -1.73 (inactive).

In the case of GGAAGAAGAAGGAGCUAGATT against Slu7, the z-score was -2.2 (active).

GCGUAUUUGGUGUUAAAAATT against Iars: the z-score is 0.417 (inactive).

Consider CCAGCUCUCGAUUCCAUCATT against Fem1a, for which the z-score was 0.615 (inactive).

For the sequence GCGGUAAGAACGUGGAACUTT against Tent5b, the z-score is 0.536 (inactive).

As for GCGAACGAGACACUUCAAUTT against Pla2g4a, the z-score was 1.51 (inactive).

As to GGUUUAGCAUCGUCCUAUATT against Crmp1, the z-score was -0.495 (inactive).

As to GCCUGUAAGGAGAAUCAGCTT against Car4, the z-score is 0.684 (inactive).

As to CCAGGCCAAAUCUCACAAUTT against A730008H23Rik, the z-score is -2.2 (active).

Consider CGCUGCUAAGAAUCAUCUATT against Ednrb, for which the z-score was 0.287 (inactive).

For the sequence CCUCAUUCAGGGAGUUCCATT against 2200002J24Rik, the z-score is -1.52 (inactive).

GGGUAUUUUCACUGAAAGUTT against Ltbp3: the z-score was 0.431 (inactive).

For the sequence GGAAAGCAAAAAGUUUCAGTT against Fam118b, the z-score is -1.14 (inactive).

GCUCUACCUUCGCUGGAAATT against Slc7a6: the z-score is 2.17 (active).

Consider GGUUUCUGGAAGAAACUGGTT against Polr1a, for which the z-score was -0.927 (inactive).

In the case of GGAAAUGCCACCAAAGAACTT against Slc38a11, the z-score was -0.168 (inactive).

For the sequence GCCAUACCUUCAACUGUCGTT against Ncoa2, the z-score is -2.42 (active).

With CCCGACCUCAACAUUUGUATT against Bmp2k, the z-score was -0.265 (inactive).

Regarding GGAAGAUGAAGAUGAGAAUTT against Igbp1b, the z-score was -1.24 (inactive).

On to CCCAUCUUUGCAACAUAUCTT against Scgb2b20, for which the z-score is -1.43 (inactive).

As for GGGCUAAUUGUGAACAUUUTT against Slc7a1, the z-score was 3.35 (active).

Turning to CCACGCUACAUGCAAUGGCTT against Itpka, the z-score was 0.0149 (inactive).

Turning to GGCUCAGAAACAACAGGCUTT against Sh2d3c, the z-score is -1.19 (inactive).

In the case of GGCAGAUGUAUGAAAUCUUTT against Fancc, the z-score is -0.196 (inactive).

GGACUUUUGUGUAUAGUUATT against Smad1: the z-score is 1.59 (inactive).

As for CCCUCUUAGUAACUGGCUCTT against Cdhr4, the z-score is -0.0846 (inactive).

CGGCAGUCGUGAGACAUAUTT against Camk1d: the z-score is -1.01 (inactive).

On to GGCGGGUUUGCUGAAUAACTT against Lrrc26, for which the z-score is 2.43 (active).

For the sequence GCGACCGUAUUGUCACUUGTT against Arpc1a, the z-score is -0.465 (inactive).

As to GGACGUGUUUGGGAUUGUUTT against Csad, the z-score is -0.765 (inactive).

For the sequence GGACUGAAAUGUCUUAGACTT against Selenow, the z-score is -1.21 (inactive).

Turning to GGUGUCUACUCUGAGUUGCTT against Pan2, the z-score is 1.94 (inactive).

Consider GGGAUACUCCAGACAAGGUTT against Usp17ld, for which the z-score was 0.142 (inactive).

With GCGCAUGAGUGCAAGGAUUTT against Prdm16, the z-score was 0.265 (inactive).

As for GGGCAUGUGGAUGACUGAUTT against Gnptg, the z-score is 2.04 (active).

GGGCUAUGCCUACUACACUTT against Fn3k: the z-score is 0.976 (inactive).

On to GGUAUAGCAAUUUCUACAATT against Chrna2, for which the z-score is -0.174 (inactive).

Take GUGGUUGAACGGGAAUUUGTT against Gm11487: the z-score is 0.542 (inactive).

As to GGUCAUGGCUACUUCAUCCTT against Dok7, the z-score was 0.583 (inactive).

Turning to GGAAAUACAGAACACAAGCTT against Plekhm3, the z-score was 2.04 (active).

Turning to GGUUUCAAGAAAGAUAUGATT against Cntnap5b, the z-score is -0.891 (inactive).

Consider GGCACCUUAAUGCUGACUUTT against Sdc4, for which the z-score is -0.694 (inactive).

On to GGGUAUUAAGCAGGGAUCGTT against 1810009A15Rik, for which the z-score is 1.11 (inactive).

Regarding GGGAAAGUUAAUAUCAAGATT against Ephb4, the z-score is 0.185 (inactive).

Consider GCUACAGACUGAACAAUGATT against Rbm17, for which the z-score was -2.08 (active).

On to GGCAGAGAGAUGUUACAAGTT against Ccl8, for which the z-score is 0.408 (inactive).

As to CCAUUACAGGGUUUUUUAUTT against Slc37a3, the z-score is -0.62 (inactive).

With GGCUAACCACAUUUGCUUCTT against Zic4, the z-score is 0.759 (inactive).

On to GCACCGACCACCAAAUCUATT against Prol1, for which the z-score was 0.65 (inactive).

Take GGAAGAGGAGGUGACAUACTT against Exd1: the z-score is -1.15 (inactive).

For GGUAUAUGGACUGGUGGAUTT against Hrh2, the z-score was 0.41 (inactive).

With CGAUUAUGAGCACUAUAUUTT against Ddx20, the z-score was 2.12 (active).

Consider GCUAGACCUCACUGUUUUUTT against Sprr2i, for which the z-score is 1.03 (inactive).

CCGAAGGACAGUGUUUAUUTT against Mfsd11: the z-score is 0.212 (inactive).

Consider GGAUCUUACUAUCACCAGCTT against Foxf1, for which the z-score is 1.99 (inactive).

Take GUCAUCAAACUAGGUGCUGTT against Olfr584: the z-score is -2.22 (active).

As to GGAAUUGAGACCCAAUAUUTT against Cnot7, the z-score was -0.353 (inactive).

For the sequence GCCCUUACUUAGGUCUAGGTT against Kctd12, the z-score was -0.522 (inactive).

For “GAUGACUAGCUCUACUUUATT against Olfr738”, the z-score is -0.0882 (inactive).

On to GAAGCUGUCCAAGUACGAGTT against Atoh7, for which the z-score was -0.299 (inactive).

GGUGUUCAGAUGGUUCCCATT against Exosc1: the z-score was -1.19 (inactive).

On to GGUUCACAGAUGAUACCUUTT against Rab18, for which the z-score is 4.59 (active).

Consider CCCUAUGCAAUAUAUAGACTT against Tmsb15l, for which the z-score was 0.174 (inactive).

For GCUUUUAGGCCUCCAAAAGTT against Lmnb2, the z-score was 1.15 (inactive).

Take GGUUCAAAUGUUGCAUAGUTT against Klrc2: the z-score is 0.597 (inactive).

On to GCUACAGGGAAAAAGUUCCTT against Olfr994, for which the z-score is 0.383 (inactive).

With GCACAAUAAAGCUUGUUGCTT against Trmt2a, the z-score is -2.26 (active).

With GGCUGUUCAAAAAUUUCGGTT against Sox17, the z-score was -0.261 (inactive).

Consider GGAUGGAUGUUUGCAUAAATT against Msx2, for which the z-score was 5.06 (active).

With CCACCAAUGAUUUGAUGCATT against Gpr75, the z-score was -0.0162 (inactive).

For the sequence GCUUAGACGACUAGACCUGTT against Slit2, the z-score is -0.186 (inactive).

Consider GGAAAAUGGAAUCUUCGGUTT against Pus10, for which the z-score was -1.4 (inactive).

Turning to GGAUCCUCUGGUAAAGGGATT against Gng11, the z-score is -1.75 (inactive).

Regarding CGGGUGAUGCCUAUGUCAUTT against Gsn, the z-score is 0.837 (inactive).

On to GGUGCCCACUAACUUAGAATT against Tbx21, for which the z-score is 2.3 (active).

As to GGCCAGUUUAAACCAGUCUTT against Frmd6, the z-score is 0.583 (inactive).

For GGCAAUGACCUUGUAAAGATT against Tomm34, the z-score was -1.56 (inactive).

For the sequence GGUAGUUGUUCUAUGUUUUTT against Olfr967, the z-score was -1.07 (inactive).

As for GCUGGAGAUGAUUGUCUGATT against Psmd8, the z-score was -1.22 (inactive).
